Measurements published in the supplement of paper PMC6555819.

Tested on: VDR:RXRa (NR concentration 270 nM, RXRa partner concentration 90 nM)
Test: PBM binding z-score (relative to random genomic background probes); higher = stronger binding; sequences stand for … in GC…GCGATTGACAGCGTAGAATGAAGG
Description: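 Protein-binding microarray (Agilent 4x180K custom design, double-stranded 60-nt probes: 5' GC cap, 34-nt variable region, 24-nt constant primer region; full probe sequence given). Purified or IVT nuclear receptor:RXRα heterodimers (3:1 NR:RXRα, mostly 270:90 nM) or homodimers were incubated for 1 h in PBS with 2% milk and no ligand, then detected with Alexa488 antibodies. Fluorescence from o1-orientation probes (~5 replicates averaged) was converted to z-scores against 500 random hg19 background probes. Variable regions are seed direct-repeat (DR0–DR5) sites, all their single-nucleotide variants and half-site ablations.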

Row | Sequence | PBM binding z-score
1 | CCGACCGGGGCAGAAAGGTTACCATACCATCCGG | 1.5
2 | CCTACTGGGCCAGGAAAGGTCATTGATTCAGTGA | 3.53
3 | TCACGGAGGACACGAAAGGTCAGAGCTCGACATC | 3.47
4 | ATATGTAGGTTAAGGGTAATTCAGGTTGGTTCGC | 1.61
5 | CCTACTGGGCCAAGGCCATTGATCAGTCAAAGCA | -0.446
6 | GCTTACGAGTCAAAGGTTATAGCATGAATAGAAT | 2.16
7 | CCGACTGGGGCATAAAGTTACCATAAGCCAGCCC | -0.432
8 | GCTAGTCGGTCAGTAAAAGGTCACACACCGGTCG | 4.18
9 | ACTCGTAGGACAAAGGTCAGAGCTACGCCAGTGA | 2.89
10 | ACTAATAGTTGAGACGAGGGCAACCGATAGGTTG | 1.27
11 | GCTTGTAGATTAAGGTTAAGAAAGACTAAGCTAA | 0.125
12 | AGAATGAGGTTATAAAGATCAGGGAATTGCGGTC | 1.27
13 | AGTCAAAGTTCATCTAGGTAACGCAAGATATGCT | 4.91
14 | CCTACTGGGCCAAGGTTATTGATCAGTCAAAGCA | -0.0867
15 | TCATAGAGGTAAAGGTGAAAGTCGAACGATATGA | 0.788
16 | ATACCAAGGTGATCGTGAAGTCGTTGATACTAAC | 0.0498
17 | GCATATAGGTAATACAAGGTGAAGGTCCGATTGT | 0.155
18 | AATACAGGGTCACAAGGCCAGAGTAGGTACGAAT | 4.82
19 | TCTAGTAGATCAACAGGAGGTTAAGAAAGATCGA | 0.713
20 | ACTATTAGTTGAGTCGAGGGCAACCGATAGGTTG | 0.728

Row | Sequence | PBM binding z-score
21 | TCTAGTTGGTCACGGAGGTCACACACGACGGGTA | 5.62
22 | ATATCTAGGTAACAAGTTCAGTGAAAGAGAGGAC | 2.31
23 | AATACAGGGTCATCGTAGACCAGAGTACGCACAG | 5.04
24 | TGAATGAGGTTAAAGATCGGGGAACGTGGCGTCG | 1.61
25 | CGTCAAAGTTCAACTAAGGTAACGCAAAGCACGC | 4.64
26 | TCTCGGAGGACAGGAAAGGTCAGAGCTCGACATC | 2.7
27 | ATACCAAGGTGAGCGTGAGGTCGTTGATACTAAC | 3.32
28 | TCTATTAGTTGATAAGGGCAACCGAAACAGCGGA | 0.713
29 | CCTACTAGGCCATCAGGTCATTGATATCAACGTT | 2.26
30 | CCAGACAGGTGAAAGGTAACTAAGTCTGGTACGC | 0.397
31 | TTACCAAGGTGAAGGTCGTTGCTCCCTCTGTAGA | 1.36
32 | CCTGCTAGGTCCTGGTCAGCTAATCTACAGTATG | -0.588
33 | CCTAGTTGGTCAAGGTCACCCACGCTATAGGTAC | 4
34 | TCTTGTAGATCAGCAGGTTAAGGAAGCTGGCCAA | 0.37
35 | CGAACTAGGTCAACCAGGACAGTGAATACATTGA | 4.96
36 | ACAGACAGGTTAGTGAAGGTAACTCAGCTGGACG | -0.0325
37 | CCCACTGGGCCAAGGTCATTGATCAGTCAAAGCA | 2.94
38 | ACTATTAGTTGACTTAGGCCAACCGATACGACGC | 0.432
39 | TAGCCAAGGTCATGGGCCAGTATACCACGCGAAC | 4.51
40 | TGAATGAGGTTATAAGATAAGGGAACGTTGCAAA | 0.811
